The whole screen tested about 330,000 compounds, of which about 7,700 (2.3%) were called active. Where a call stands in place of a potency, no number is given. Inconclusive results (about 26%) are left out. This is one part of a sample in which actives are shown more often than they occur. Calls come from the whole dose curve; as a rule, active = well fitted inhibition curve with a large enough effect; inconclusive = small, poorly fitted or top-dose-only effect, or effect the other way; inactive = flat fitted curve, though single readings scatter.
Potency is the fitted concentration of half-maximal effect.

This assay can be described thus: qHTS screen for small molecules that inhibit ELG1-dependent DNA repair in human embryonic kidney (HEK293T) cells expressing luciferase-tagged ELG1. Note: nearly all actives have a fitted effect of over 55% in size. To be noted: HEK293T ELG1-luciferase reporter, luminescence, 16 h, DNA damage induced by 5-fluorouridine; series mostly up to 46.1 µM. The method, boiled down:
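In this reporter screen, reduction of luminescence relative to DMSO vehicle indicated activity. Compounds and 5-fluorouridine were added together to 2,000 cells per well, incubated for 16 hr at 37 °C, then developed with ONE-Glo.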
Background: In qHTS, concentration-response curves come from the screen itself.
Take `Cc1ccc(OCC(O)CN2CCN(CC(O)COc3ccc(C)cc3Cl)CC2)c(Cl)c1` (stereo not drawn): the Potency result is “inactive”.
Next, `COc1ccc(COC(=O)NC(C(=O)O)c2ccccc2)cc1` (stereo not drawn): “inactive”.
For `Cn1c(SCC(=O)N/N=C/c2ccc(O)c(O)c2)nc2ccccc21`, the Potency entry is “inactive”.
Next, `CCCCn1nc(C(=O)OCC(=O)Nc2sccc2C(N)=O)c2ccccc2c1=O`: “inactive”; `COc1ccc(S(=O)(=O)N2CCOCC2)cc1C(=O)NC1CCCCC1`: “inactive”; `Cc1noc(C)c1C(=O)NCC1COc2ccccc2O1` (stereo not drawn): “inactive”.
In the case of `CC(C)N(C(=O)[C@H]1C[C@H](CC(=O)NCCC2=CCCCC2)C(=O)N2CCc3c([nH]c4cc(CCC(=O)N(C)C)ccc34)[C@]12C)C(C)C` it was “inactive”; in that of `Cc1ccccc1Cn1c(=O)[nH]c2ccccc21`, “inactive”; in that of `COC(=O)C(C)Oc1ccc2c(c1)O/C(=C\c1cccc(Br)c1)C2=O` (stereo not drawn), “inactive”.
Next, `COc1ccc(CCNC(=O)CSc2nc3[nH]ncc3c(=O)n2-c2cccc(C(F)(F)F)c2)cc1OC`: “inactive”; `O=C(Nc1nc2ccc([N+](=O)[O-])cc2s1)c1ccc(S(=O)(=O)N2CCCc3ccccc32)cc1`: 2.31 µM (active).
For the compound `Cn1c(=O)n(C)c2cc(S(=O)(=O)Nc3ccc(F)cc3)ccc21`, the Potency result was “inactive”.
Next, `O=C1C=C(c2ccnc3cc(Cl)ccc23)C[C@@H](c2ccc3c(c2)OCO3)C1`: “inactive”; `O=C(NNS(=O)(=O)c1ccc([N+](=O)[O-])cc1)C1CCCCC1`: “inactive”.
Regarding `O=C(CSc1nc2ccc(Nc3nc(N4CCOCC4)nc(N4CCOCC4)n3)cc2s1)NCc1ccco1`, the Potency is 2.59 µM (active).
Consider `O=C(Nc1cccc(Cl)c1)C1CCCN(c2cnccn2)C1` (stereo not drawn), for which the Potency entry was “inactive”.
In the case of `CCOc1ccccc1Nc1nnc(SCC(=O)NCC2CCCO2)s1` (stereo not drawn) it was “inactive”.
With `O=C(OCC(=O)N1CCN(C(=O)c2ccco2)CC1)c1ccc(Cl)c(Cl)c1`, the Potency entry was “inactive”.
Next, `CCn1cc(C(=O)NCC2CCCO2)c(=O)c2cc(S(=O)(=O)N3CCCCC3)ccc21` (stereo not drawn): “inactive”.
Next, `CCOc1ccc(NC(=O)CSc2nc3ccccc3c(=O)n2Cc2cccs2)cc1`: “inactive”; `CCN(C[C@H]1N[C@@](Cc2ccccc2)(C(=O)OC)[C@H]2C(=O)N(Cc3ccccc3)C(=O)[C@@H]12)C(=O)c1ccc(C)cc1`: “inactive”; `COc1cccc(C(=O)Nc2nnc(S(=O)(=O)N3CCCCC3)s2)c1`: “inactive”.
Next, `COc1ccc(OC)c(Nc2nc3ccccc3n3cnnc23)c1`: 14.6 µM (active); `Nc1ncnc2c1ncn2[C@@H]1O[C@H](CNS(=O)(=O)c2ccc(-c3ccno3)s2)[C@@H](O)[C@H]1O`: “inactive”.
On to `O=C(c1ccc(Cl)c(Cl)c1)N1CCCC1`, for which the Potency result was “inactive”.
In the case of `CCCSc1nc2sc3c(c2c(=O)n1-c1ccc(OC)cc1)CCN(C)C3` it was “inactive”; in that of `CCN(CC(=O)Nc1ccccc1C(=O)NC1CC1)Cc1cccs1`, “inactive”; in that of `O=C(c1cc2ccccc2o1)N1CCN(Cc2ccccc2)CC1`, “inactive”.
As to `Cc1ccc(C(=O)OCC(=O)NCc2cc(C)c(O)c(C)c2)cc1S(=O)(=O)N1CCCCC1`, the Potency was 7.3 µM (active).
Next, `O=C(Nc1ccc(N2CCN(C(=O)C3CC3)CC2)cc1)c1cccs1`: “inactive”.
In the case of `O=C(CCCC(=O)N1CCN(c2cccc(Cl)c2)CC1)c1ccccc1`, the Potency result was “inactive”.
Next, `Cc1cccc(N2CCN(C(C)C(=O)N3CCc4ccccc43)CC2)c1C` (stereo not drawn): “inactive”; `CC(C)c1ccc(S(=O)(=O)N2CCN(C(C)C(=O)NC3CCCC3)CC2)cc1` (stereo not drawn): “inactive”.
Next, `Nn1c(SCC(=O)NC2CCCc3ccccc32)nnc1C1CC1` (stereo not drawn): “inactive”; `CN(C)S(=O)(=O)c1ccc(C(=O)NCC(C)(C)N2CCOCC2)cc1`: “inactive”.
Next, `CCOC(=O)CC1C(=O)NCCN1c1nc2c(C)cccn2c(=O)c1/C=C1\SC(=S)N(C(C)CC)C1=O` (stereo not drawn): 20.6 µM (active); `CCCSc1nc2c(c(=O)[nH]c(=O)n2C)n1CCc1ccccc1`: “inactive”.
Regarding `CC(=O)N1c2ccc(S(=O)(=O)N3CCCC(C(=O)NCc4ccc(Cl)cc4)C3)cc2CC1C` (stereo not drawn), the Potency entry is “inactive”.
Next, `COc1ccccc1N(C)C(=O)c1cc(S(=O)(=O)N2CCc3ccccc32)cn1C`: “inactive”.
Next, `COc1ccccc1NC(=O)C1=C(C)NC(=O)NC1c1ccc(C)s1` (stereo not drawn): “inactive”.
As to `COc1ccc(Cl)cc1NC(=O)CN(C)C(=O)c1ccc2n[nH]nc2c1`, the Potency result is “inactive”.
In the case of `O=C(O)/C=C/c1cn(Cc2ccccc2)nc1-c1cccs1` it was “inactive”; in that of `O=C(CSc1nccn1-c1cccc(F)c1)NC1CCCC1`, “inactive”.
Next, `Cc1ccccc1-c1n[nH]c(=S)n1C`: “inactive”.
In the case of `Cc1nc(SCC(=O)NC2CCCCC2C)c(C#N)c(C)c1C` (stereo not drawn) it was “inactive”; in that of `CCOC(=O)c1c(C)[nH]c2c1-c1ccccc1C(=O)C2=O`, 2.91 µM (active); in that of `COc1ccc(/C=C/C(=O)OCC(=O)NC2CCCCCC2)cc1OC`, “inactive”.
As for `CC(Sc1nnc(-c2ccccc2F)n1C1CC1)C(N)=O` (stereo not drawn), the Potency result is “inactive”.
For the compound `COc1ccccc1/C=C1\SC(=O)N(CCC(=O)N(C)C2CCS(=O)(=O)C2)C1=O` (stereo not drawn), the Potency entry was “inactive”.
Next, `C=CCn1c(SCC(=O)Nc2nc3ccccc3s2)nnc1-c1ccccc1O`: “inactive”; `CC(C)CN(C(=O)COC(=O)c1ccc(Cl)c(N)c1)c1c(N)n(Cc2ccccc2)c(=O)[nH]c1=O`: “inactive”; `COc1ccc(S(=O)(=O)N2CCCCCC2)cc1NC(=O)Cc1ccc(OC)c(OC)c1`: 18.3 µM (active).
Next, `CC1CC(C)CN(S(=O)(=O)c2ccc(C(=O)NN3CCOCC3)cc2)C1` (stereo not drawn): “inactive”; `Cc1ccc(NC(=O)COc2coc(CN3CCc4ccccc4C3)cc2=O)cc1Cl`: “inactive”.
Next, `Nc1ccc(Oc2ccc(Cl)cc2)cc1`: “inactive”; `N#C/C(=C\c1cccnc1)C(=O)Nc1ccc(SC(F)F)cc1`: “inactive”; `CCC(C)Sc1nc2c(c(=O)[nH]c(=O)n2C)n1CC(O)COc1cccc2ccccc12` (stereo not drawn): 8.2 µM (active).
Regarding `CC(=O)c1ccc(S(=O)(=O)N(C)CCCC(=O)N(C)Cc2ccccc2F)cc1`, the Potency result was “inactive”.
Next, `Cc1ccc(Nc2nc(N)nc(CN3CCN(Cc4ccccc4)CC3)n2)cc1Cl`: “inactive”; `C=CCn1c(SCC(=O)NCc2ccccc2)nnc1-c1cc(Br)ccc1O`: 13 µM (active); `O=[N+]([O-])c1ccc(N2CCN(c3ccc(O)cc3)CC2)c(Cl)c1`: 23.1 µM (active).
Next, `C[C@H]1CN([C@@H](C)CO)C(=O)Cc2cc(NC(=O)Cc3ccccc3)ccc2O[C@H]1CN(C)S(=O)(=O)c1cccs1`: “inactive”; `O=Cc1cn(Cc2ccccc2)nc1-c1cccnc1`: “inactive”; `COc1cccc2cc(C(=O)NCc3ccc(C)cc3)c(=N)oc12`: “inactive”.
In the case of `CC(NC(=O)COC(=O)c1ccc2c(c1)OCO2)c1ccccc1` (stereo not drawn) it was “inactive”.
Consider `CCCCc1ccc(NS(=O)(=O)c2cccc(C(=O)N3CCCN(C)CC3)c2)cc1`, for which the Potency result was “inactive”.
Consider `Cc1onc(-c2ccc(Cl)cc2)c1-c1ccnn1S(=O)(=O)c1ccc(Cl)cc1`, for which the Potency was 14.6 µM (active).
Regarding `O=C(NCc1ccccc1CN1CCCC1)C1CCN(S(=O)(=O)c2ccc(Cl)cc2)CC1`, the Potency entry is “inactive”.
For the compound `Cc1ccc(Nc2nc(N3CCOCC3)nc(N3CCOCC3)n2)cc1Cl`, the Potency is 0.651 µM (active).
For the compound `CCc1cccc(NC(=O)CCCN2C(=O)C(c3ccccc3)Oc3cccnc32)c1` (stereo not drawn), the Potency result was “inactive”.
In the case of `COc1cc(NC(=O)C2=CC(c3ccc(C)cc3)=NS(=O)(=O)N2C)cc(OC)c1OC` it was 13 µM (active).
In the case of `O=C(COC(=O)c1ccncc1)Nc1ccc2c(c1)OCO2`, the Potency result was “inactive”.
In the case of `Clc1ccc2nc(-c3ccccc3)nc(C(Cl)Cl)c2c1` it was 2.31 µM (active); in that of `COc1ccc(CC(=O)Nc2cc(S(=O)(=O)N3CCCCC3)ccc2N2CCN(C)CC2)cc1`, “inactive”.
For the compound `COc1ccc(C(C)=O)cc1COc1ccc(Cl)c(C)c1`, the Potency entry was “inactive”.
In the case of `Cc1ccc(N2CCN(c3ccc([N+](=O)[O-])cn3)CC2)c(C)c1` it was “inactive”.
With `Cc1[nH]c2ccccc2c1C(=O)C(C)Sc1nnc(C2CC2)o1` (stereo not drawn), the Potency result was “inactive”.
Next, `O=[N+]([O-])c1cc(Cl)cc(/C=N/NC(=S)Nc2cc(S(=O)(=O)N3CCOCC3)ccc2Cl)c1O`: 20.6 µM (active); `O=S(=O)(c1cccs1)N1CCN(CCOc2ccccc2)CC1`: “inactive”; `Cc1cccn2c(=O)c(/C=C3\SC(=S)N(CC(C)C)C3=O)c(NCCCOC(C)C)nc12`: “inactive”.
Next, `Cc1cc(C(=O)OC(C)C(=O)Nc2cccc(S(=O)(=O)N3CCOCC3)c2)c(C)o1` (stereo not drawn): “inactive”; `CCOC(=O)N1CCN(CC(=O)Nc2cc(C)nn2-c2nc3ccccc3s2)CC1`: 10.3 µM (active); `CC1CN(S(=O)(=O)c2ccc(C(=O)NN3CCN(C)CC3)cc2)CC(C)O1` (stereo not drawn): “inactive”.
Next, `CC(C)(C)n1nnnc1C(c1ccc(F)cc1)N1CCN(Cc2ccc3c(c2)OCO3)CC1` (stereo not drawn): “inactive”; `C=CC[C@@H](CC(=O)N[C@@H](CO)Cc1ccccc1)C(=O)N[C@H](COC(=O)[C@H](CC=C)CC(=O)OC(C)(C)C)Cc1ccccc1`: “inactive”; `CCN(CC)CCN1C(=O)C2C(C(=O)Nc3ccc(Br)cc3)C3C=CC2(O3)C1C(=O)NC1CCCCC1` (stereo not drawn): “inactive”.
As to `COc1ccc(-c2nc(N)ncc2-c2ccc(Cl)cc2)c(O)c1`, the Potency result is “inactive”.
Next, `COc1ccc(CSc2nc(N3CCOCC3)c3c(c2C#N)CC(C)(C)OC3)cc1`: 0.92 µM (active); `O=C(NCc1ccc(Cl)cc1)C1CCN(S(=O)(=O)c2cccs2)CC1`: “inactive”.
Next, `CCn1c2ccc(F)cc2c2nnc(SCCN3CCOCC3)nc21`: “inactive”.
In the case of `COc1ccc(C(=O)C2CCCN(S(=O)(=O)c3cccc(C)c3)C2)c(C)c1` (stereo not drawn) it was “inactive”.
Regarding `CC(C)(C)c1ccc(Oc2ccc(N)cc2)cc1`, the Potency was 7.31 µM (active).
In the case of `O=C(Nc1cc(Cl)cc(Cl)c1)C(NCCCO)c1ccccc1` (stereo not drawn) it was “inactive”; in that of `c1ccc2c(c1)OCC(CNc1ncnc3nc[nH]c13)O2` (stereo not drawn), “inactive”.
Next, `COc1ccc(OC)c(NC(=O)c2sc3nc(C)cc(C)c3c2N)c1`: “inactive”; `O=C(c1cccc(F)c1)N1CCN(c2ccc([N+](=O)[O-])c(N3CCCCC3)c2)CC1`: “inactive”; `NC(=O)c1ccc(NC(=O)COC(=O)c2c3c(nc4ccccc24)/C(=C\c2ccc4c(c2)OCO4)CCC3)cc1`: 20.6 µM (active).
In the case of `Cc1ccc(S(=O)(=O)N2CCN(C(=O)COC(=O)CNC(=O)c3ccc(C(C)(C)C)cc3)CC2)c(C)c1` it was “inactive”.

For the origin of these results see PubChem BioAssay AID504467 (National Center for Advancing Translational Sciences (NCATS), 2011).
